Drawing on PubChem BioAssay (NCATS), this text covers Potency, outcome and Z-AUC for eight compounds.

Structures are written as SMILES. Values joined by “and” are separate entries in the source; they are usually repeats but may differ in a detail not shown here. Equal values may be shown once. Inconclusive results are not listed. Active and inactive are the calls of the source. Unless noted, calls follow the shape of the dose curve; as a rule, active = well fitted curve in the direction sought with a large enough effect; inconclusive = small, poorly fitted or top-dose-only effect, or another doubt; inactive = no such curve, though single readings can be large; an effect the other way counts as inactive or inconclusive.

The subject of assay [1] is Zika virus NS2B-NS3 protease (unlinked complex). Description: Primary screen GU Rhodamine qHTS for Zika virus inhibitors: Unlinked NS2B-NS3 protease assay (AID 1347159). Also: % is scaled to controls: 0 for no effect and ±100 for the full control effect; nearly all actives have a fitted effect of over 60% in size. Put shortly:
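Percent inhibition derives from the 15-min fluorescence change (ex 480, em 540 nm), normalized to no-enzyme and no-inhibitor wells. Reactions contained 25 nM NS2B-NS3 complex and 1.5 microM substrate in 10 mM Tris-HCl pH 8.0.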
(In qHTS, concentration-response curves come from the screen itself.)

In assay [2] the test system is Zika virus NS2B-NS3 protease (linked construct). The assay can be described thus: Primary screen NINDS Rhodamine qHTS for Zika virus inhibitors (AID 1347160). Also: nearly all actives have a fitted effect of over 55% in size. Also: potency is read from the fitted curve at half-maximal effect. Put shortly: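 In 10 mM Tris-HCl pH 8.0 containing 0.01% Tween 20, linked NS2B-NS3 protease (25 nM final) is exposed to test compounds for 15 min. Cleavage of 1.5 microM Rhodamine110 substrate is tracked by fluorescence over 15 min.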

The target of assay [3] is Calcium and integrin-binding protein 1 (Homo sapiens) (UniProt Q99828). The assay can be described thus: Primary qHTS for Identification of Calcium Integrin Binding Protein 1 (CIB1) Competitor (AID 1508620).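 Also: GST tagged CIB1 binding a fluorescein labelled alphaIIb integrin peptide tracer; top concentration of the series differs between compounds; % is scaled to controls: 0 for no effect and ±100 for the full control effect.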 Put shortly:
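Fluorescence polarization competition: GST-tagged CIB1 (1 uM final) preincubated with compound 15 min at room temperature, then FITC-labelled alphaIIb peptide (100 nM final) added. After 15 min at room temperature, polarization read at Ex 480/Em 540.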

The nature of assay [4]: Primary qHTS for inhibitors of nuclear receptor binding SET domain protein 2 (NSD2) in an isogenic RCH-ACV NSD2 p.E1099K mutant (9B) (AID 1645876). Also: potency is read from the fitted curve at half-maximal effect; nearly all actives have a fitted effect of over 70% in size.
The nature of assay [5]: Primary qHTS for inhibitors of nuclear receptor binding SET domain protein 2 (NSD2) in an RCH-ACV wild type WT cells (2C) (AID 1645877). Also: potency is read from the fitted curve at half-maximal effect; nearly all actives have a fitted effect of over 70% in size.
For assay [6], the target named is Glutathione peroxidase 1 (Homo sapiens) (UniProt P07203). The assay can be described thus: Primary qHTS Assay for Inhibitors of Recombinant Selenoprotein Glutathione Peroxidase 1 (GPX1) (AID 1845191). Also: nearly all actives have a fitted effect of over 65% in size. The method, boiled down: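 GR-coupled assay: compounds preincubated 30 min at room temperature with GPX1, then reaction started with CHP; final 10 nM GPX1, 1 mM GSH, 0.5 mM CHP, 0.5 mM NADPH, 100 nM GR, 0.01% BSA, pH 7.5 Tris buffer. NADPH fluorescence (340/450 nm) read at 0 and 15 min.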

Assay [7] addresses Phospholipid hydroperoxide glutathione peroxidase GPX4 (Homo sapiens) (UniProt P36969). Description: Primary qHTS Assay for Inhibitors of Recombinant Selenoprotein Glutathione Peroxidase 4 (GPX4) (AID 1845192). Also: % is scaled to controls: 0 for no effect and ±100 for the full control effect; nearly all actives have a fitted effect of over 65% in size. To be noted: outcome: dose series up to 50 µM unless noted. The method, boiled down:
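GR-coupled assay: recombinant GPX4 preincubated 30 min with compound at room temperature; final 200 nM GPX4, 1 mM GSH, 0.5 mM cumene hydroperoxide, 0.5 mM NADPH, 100 nM GR, 0.01% BSA, pH 7.5 Tris. NADPH fluorescence (340/450 nm) read at 0 and 15 min.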

The target of assay [8] is Luciferin 4-monooxygenase (Photinus pyralis) (UniProt P08659). The assay can be described thus: Primary firefly luciferase (FLuc) qHTS assay for identification of artifact compounds. (AID 1845220). Also: nearly all actives have a fitted effect of over 60% in size. The method, boiled down: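 Enzymatic FLuc inhibition assay: compounds pre-exposed to luciferin/ATP (10 uM each) for 15 min, then purified P. pyralis enzyme at 10 nM added. Read-out: luminescence at 5 min.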

Assay [9] has as its system Nanoluciferase (engineered Oplophorus gracilirostris luciferase). The assay can be described thus: Primary Nanoluciferase (NLuc) qHTS assay for identification of artifact compounds. (AID 1845222).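 Also: NLuc secreted into diluted conditioned medium of S16 cells; 0% = DMSO and -100% = no enzyme.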 Put shortly:
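S16 cell supernatant NLuc, 1:55; cpds qHTS; 15 min RT dark; Nano-Glo substrate 1:100, 5 min; luminescence; Hill fit of % inhibition.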

Assay [10] relates to HeLa. Description: Primary qHTS to identify gynecologic anti-cancer compounds using libraries of approved drugs and bioactive compounds (AID 1345084). Also: nearly all actives have a fitted effect of over 55% in size. Also: potency is read from the fitted curve at half-maximal effect. To be noted: Gynecologic cancer cell panel viability, ATPlite luminescence, 48 h; series mostly up to 57.5 µM. Put shortly:
(§1)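 Cytotoxicity screen measuring ATP content by luciferase luminescence. Each compound is applied at five concentrations for 48 h at 37 C with 5% CO2.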

For assay [11], the system named is Hek293T. The description is as above. To be noted: Gynecologic cancer cell panel viability, ATPlite luminescence, 48 h, control line for the selectivity index; series mostly up to 57.5 µM. The method, boiled down: as §1
A general note: In ATP-based viability assays light output follows the ATP content of the culture.

Assay [12] relates to OV90. The assay is described as above. To be noted: Gynecologic cancer cell panel viability, ATPlite luminescence, 48 h; series mostly up to 57.5 µM. Put shortly:
as §1

Assay [13] relates to Tov112D. Described as above. To be noted: Gynecologic cancer cell panel viability, ATPlite luminescence, 48 h; series mostly up to 57.5 µM. The method, boiled down: as §1
A short description of assay [14]: Primary fluorescence-based thiol-reactive (MSTI) qHTS assay for identification of artifact compounds. (AID 1845221).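 Also: thiol-reactive compounds lower the probe fluorescence signal; nearly all actives have a fitted effect of over 65% in size.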 Put shortly: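 Curve-fitted percent inhibition (4-parameter Hill) derived from fluorescence, Ex 525/Em 598 nm, scaled with Acetyl-MSTI and MSTI; 1 h incubation at room temperature.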
The test system of assay [15] is CASKI. Description: Primary qHTS to identify gynecologic anti-cancer compounds using libraries of approved drugs and bioactive compounds (AID 1345084). Also: nearly all actives have a fitted effect of over 55% in size. Also: potency is read from the fitted curve at half-maximal effect. To be noted: Gynecologic cancer cell panel viability, ATPlite luminescence, 48 h; series mostly up to 57.5 µM. Put shortly:
as §1

The test system of assay [16] is Es-2. The description is as above. To be noted: Gynecologic cancer cell panel viability, ATPlite luminescence, 48 h; series mostly up to 57.5 µM. The method, boiled down: as §1
Assay [17] deals with JEG-3. Described as above. To be noted: Gynecologic cancer cell panel viability, ATPlite luminescence, 48 h; series mostly up to 57.5 µM. Put shortly:
as §1

A short description of assay [18]: P-glycoprotein substrates identified in KB-8-5-11 adenocarcinoma cell line, qHTS therapeutic library screen (AID 1346987). Also: potency is read from the fitted curve at half-maximal effect; nearly all actives have a fitted effect of over 65% in size. The method, boiled down: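 KB-8-5-11: colchicine-selected sub-line of KB-3-1 over-expressing P-gp; assay medium lacked colchicine. 72 h drug exposure at 37 degree C, CellTiter-Glo.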
The nature of assay [19]: qHTS drug screen for cell cycle checkpoint inhibitors in PARPi-resistant BRCA-mutant ovarian cancer cell lines. (AID 1963452; calls by dose curve). To be noted: PEO1/OlaR viability, CellTiter-Glo luminescence, 96 h, stronger effect = lower value. The method, boiled down:
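PEO1, PEO4 and PEO1/OlaR ovarian cancer cells, 600 per well, exposed 96 h at 37C to a dilution series. Viability read by CellTiter-Glo luminescence, normalized to DMSO and empty wells; activity summarized as Z-AUC.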

Assay [20] relates to C33A. The assay can be described thus: Primary qHTS to identify gynecologic anti-cancer compounds using libraries of approved drugs and bioactive compounds (AID 1345084). Also: nearly all actives have a fitted effect of over 55% in size. Also: potency is read from the fitted curve at half-maximal effect. To be noted: Gynecologic cancer cell panel viability, ATPlite luminescence, 48 h; series mostly up to 57.5 µM. The method, boiled down:
as §1

Chain of Calcium and integrin-binding protein 1 (Homo sapiens) (Q99828 whole entry, looked up): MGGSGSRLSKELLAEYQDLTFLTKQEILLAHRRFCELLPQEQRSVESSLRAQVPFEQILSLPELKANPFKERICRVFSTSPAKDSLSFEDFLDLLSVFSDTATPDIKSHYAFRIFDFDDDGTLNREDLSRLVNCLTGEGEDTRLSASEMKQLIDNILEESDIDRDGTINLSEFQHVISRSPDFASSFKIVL
Chain of Phospholipid hydroperoxide glutathione peroxidase GPX4 (Homo sapiens) (P36969 whole entry, looked up): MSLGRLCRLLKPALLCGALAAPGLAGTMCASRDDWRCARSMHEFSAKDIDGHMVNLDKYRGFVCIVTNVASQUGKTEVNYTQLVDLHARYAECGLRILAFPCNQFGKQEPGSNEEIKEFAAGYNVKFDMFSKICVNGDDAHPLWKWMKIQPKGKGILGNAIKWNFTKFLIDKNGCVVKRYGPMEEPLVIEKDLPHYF
Chain of Glutathione peroxidase 1 (Homo sapiens) (P07203 whole entry, looked up): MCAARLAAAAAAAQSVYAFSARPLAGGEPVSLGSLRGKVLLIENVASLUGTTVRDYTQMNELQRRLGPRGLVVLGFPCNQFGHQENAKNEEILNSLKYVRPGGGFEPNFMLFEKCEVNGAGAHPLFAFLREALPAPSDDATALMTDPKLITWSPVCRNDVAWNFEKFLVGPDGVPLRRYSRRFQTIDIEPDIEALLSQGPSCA

With `C=C(C)C(=O)O[C@H]1[C@H]2C(=C)C(=O)O[C@@H]2C[C@@H](C)[C@@H]2O[C@@H]2C(=O)[C@](C)(O)[C@@H]1OC(C)=O`, the Potency result in [1], in assay [2], in assay [6], in assay [7], in assay [8] and in assay [9] was “inactive” throughout. Moreover, the Potency result in [10], in [12] and in [13] was “inactive” each time. In assay [3], the outcome was inactive. Moreover, the Potency in assay [4] was 2.82 µM (active); in assay [5] it was 1.42 µM (active); in assay [11] it was 10 µM (active).
`O=C(Nc1ncc(SCCN2CCCC2)s1)C1(c2ccc(S(=O)(=O)C3CC3)cc2)CC1C1CCCCC1` (stereo not given): the Potency entry in assay [1], in [2], in [6], in assay [7], in [8] and in [14] was “inactive” each time. Besides, the Potency entry in [15], in assay [16], in assay [10], in [11], in assay [17] and in [12] was “inactive” in each case. Further, the Potency result in assay [13] is “inactive”. The outcome in assay [3] was inactive. Also, the Potency was 16.3 µM (active) in [4] and 12.9 µM (active) in assay [5].
In the case of `CC[C@@H](C)[C@H]1C(=O)O[C@H](C(C)C)C(=O)N(C)[C@@H](C(C)C)C(=O)O[C@H](C(C)C)C(=O)N(C)[C@@H](C(C)C)C(=O)O[C@H](CC(C)C)C(=O)N1C`, the Potency entry in assay [1], in [2], in assay [6], in [7], in [8] and in assay [14] was “inactive” in each case. For the same compound, the Potency entry in assay [9] and in assay [17] was “inactive” in each case. In addition, the outcome in assay [3] was inactive. Further, the Potency is 5.41 µM (active) in assay [4] and 2.16 µM (active) in assay [5].
For the compound `COc1cc(N2CCN(C)CC2)ccc1Nc1nccc(-c2cn(C)c3cnccc23)n1`, the Potency in [18] was 16.4 µM (active); in [4] it was 7.28 µM (active) and 8.33 µM (active); in assay [5], 5.15 µM (active) and 4.17 µM (active). For the same compound, the Potency result in [1], in [6], in assay [7], in assay [8], in assay [9] and in assay [10] was “inactive” in each case. Further, the Potency result in assay [11], in assay [17] and in assay [13] was “inactive” each time. Also, the result in assay [3] was inactive. In addition, the Z-AUC was -0.0606 (inactive) in assay [19], 0.299 in assay [19] (measured here: PEO1 parental Z-AUC) and 0.437 in assay [19] (measured here: PEO4 Z-AUC).
For the compound `OC(CNCCc1c[nH]c2ccccc12)Cn1c2ccccc2c2ccccc21` (stereo not given), the Potency in assay [18] is 16.4 µM (active); in assay [4] it was 5.15 µM (active); in assay [5], 4.59 µM (active). In addition, the Potency entry in assay [1], in assay [2], in [6], in assay [7], in [8] and in assay [14] was “inactive” in each case. Besides, the Potency entry in [9], in assay [16], in [10], in assay [11], in assay [17] and in assay [12] was “inactive” each time. The Potency entry in [13] was “inactive”. Moreover, the outcome in assay [3] was inactive.
In the case of `CCCc1c(C(C)C)nc(C(C)C)c([C@@H](C)O)c1-c1ccc(F)cc1O`, the Potency was 14.1 µM (active) in assay [2] and 14.5 µM (active) in assay [5]. For the same compound, in assay [3], the outcome was inactive. For the same compound, the Potency entry in assay [6], in [7], in assay [8], in assay [14], in assay [9] and in [15] was “inactive” each time. The Potency result in assay [16], in assay [11] and in assay [12] was “inactive” in each case.
In the case of `CC1OC2OC3C(OCC(O)C3O)OC(=O)C34CCC(C)(C)CC3C3=CCC5C6(C)CC(O)C(OC7OC(CO)C(O)C(O)C7OC7OCC(OC(=O)CC(C)(O)CC(=O)OC1C(OC1OCC(O)C(O)C1O)C2O)C(O)C7O)C(C)(CO)C6CCC5(C)C3(C)CC4O` (stereo not given), the Potency result in assay [2], in [6], in [7], in assay [8], in assay [14] and in [17] was “inactive” each time. The result in assay [3] was inactive. Besides, the Potency in [4] was 2.52 µM (active); in [5], 3.17 µM (active); in assay [12] it was 10 µM (active).
`N#Cc1ccc(-c2ccc(NC(=O)Nc3ccc(-c4ccnc5nc[nH]c45)cc3)cc2)cc1`: the Potency result in assay [2], in assay [8], in assay [14] and in assay [9] was “inactive” each time. Further, the Potency in [20] was 5.01 µM (active).
